Laboratory results: PubChem BioAssay AID1794842 (National Center for Advancing Translational Sciences (NCATS), 2023)
The campaign covered roughly 2,800 compounds. Fewer than 10 were called active. Calls follow the shape of the dose curve; as a rule, active = well fitted curve in the direction sought with a large enough effect; inconclusive = small, poorly fitted or top-dose-only effect, or another doubt; inactive = no such curve, though single readings can be large or run the other way. A selection follows.

The compounds below were run against Metallo-beta-lactamase type 2 (Klebsiella pneumoniae) (UniProt C7C422) (assay: qHTS to identify inhibitors of the New Delhi Metallo-beta-lactamase (NDM): Meropenem screen against the machine-based learning selections.). Conditions: Purified NDM-1, meropenem hydrolysis, absorbance 300 nm; series mostly up to 38.4 µM; activity change, negative = inhibition: at the top concentration.
From the text: Assay Submitter (PI): James Inglese Ph.D., Patricia Dranchak Ph.D., Mahesh Aitha Ph.D. Assay Development and Screening Technology Laboratory (ADST) National Center for Advancing Translational Sciences (NCATS), Rockville, MD National Institute of Health (NIH), Bethesda, Maryland The metallo-beta-lactamases (MBL) are a main antibiotic resistance mechanism evolved by bacteria. There is an urgent clinical need for MBL inhibitors to mitigate this growing threat. To support a machine-based learning study, qHTS has been used to experimentally test inhibitors identified by prediction tools.
PROTOCOL TABLE (as described by Inglese et al., 2007) SEQUENCE No. (e.g., 1, 2, 3, etc.); […] (e.g., enzyme, Incubation, Reagent, etc.); VALUE; DESCRIPTION Primary Screen 1; NDM-1; 4 uL of 3 nM enzyme [2 nM final] in 50 mM HEPES (pH 7.0), 1 uM […], 0.01% Tween20; Use BioRaptr to dispense into two sets of Aurora black, clear bottom high base 1536-well plates 2; Compounds; 23 nL; Use Pin Tool (Wako) to transfer DMSO control and library compounds in DMSO 3; Incubate; >30 min 4a; Reagent; 2 uL of 50 uM nitrocefin [16.7 uM final] to one set of assay plates 4b; Reagent; 2 uL of 150 uM meropenem [50 uM final] to second set of assay plates 5a; Incubate; 15 min 5b; Incubate; 30 min 6a; Detector; Absorbance at 485 nm (bandwidth = 5 nm, 25 flashes/well) on Tecan Infinity 6b; Detector; Absorbance at 300 nm (bandwidth = 5 nm, 25 flashes/well) on Tecan Infinity NOTES (numbers refer to sequence above) 1; Column 1 of each plate received assay buffer without enzyme and columns 2-48 received enzyme for a final assay concentration of 2 nM. 2; Control plate contained DMSO in columns 1, 2, 3, and 4. 3; Compound interaction with enzyme. 4; Nitrocefin and meropenem substrates were prepared in the same assay buffer as step 1 for a final assay concentration of 16.7 uM and 50 uM, respectively, and added to all wells across respective sets of assay plates. 5; Default reader settings were applied for absorbance read at 485 nm (nitrocefin) or 300 nm (meropenem), bandwidth = 5 nm, 25 flashes/well. References: Inglese J, Shamu CE, Guy RK. 2007. Reporting data from high-throughput screening of small-molecule libraries. Nat Chem Biol. doi:10.1038/nchembio0807-438 Yasgar A, Shinn P, Jadhav A, Auld D, Michael S, Zheng W, Austin CP, Inglese J, Simeonov A. 2008. Compound Management for Quantitative High-Throughput Screening. J Lab Autom 13:79 - 89. doi:10.1016/j.jala.2007.12.004
Also: % of control where 0% means no effect.

Metallo-beta-lactamase type 2 (Klebsiella pneumoniae), sequence (C7C422 whole entry, looked up): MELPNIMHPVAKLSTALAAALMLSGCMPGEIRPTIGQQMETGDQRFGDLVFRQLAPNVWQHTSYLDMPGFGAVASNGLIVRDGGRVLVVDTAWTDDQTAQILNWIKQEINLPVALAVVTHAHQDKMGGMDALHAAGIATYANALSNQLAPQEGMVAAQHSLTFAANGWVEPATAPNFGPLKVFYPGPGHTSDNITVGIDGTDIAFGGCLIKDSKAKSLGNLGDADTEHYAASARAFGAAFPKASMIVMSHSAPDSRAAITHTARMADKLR

Row | Compound | activity change, negative = inhibition
1 | O=C(O)CCC(=O)N1Cc2[nH]cnc2C[C@H]1C(=O)NC1CCCCC1 | 13% [at 57.5 µM] (inactive)
2 | CO[C@H]1[C@H](NC(=O)COc2ccccc2)c2ccccc2C12CCNCC2 | 1.6% (inactive)
3 | COc1ccc(-c2cc(N3CCCC(NC(=O)c4cccn4C)C3)n[nH]2)cc1 (stereo not drawn) | -0.774% (inactive)
4 | CC1=C[C@@H](CNC(=O)c2cncnc2)[C@H](C(C)C)C[C@H]1CC(=O)N(C)Cc1ccccc1 | -0.536% [at 57.5 µM] (inactive)
5 | CCOCC(=O)N1CCC(N2CC3CC(C2)[C@H]2CCCC(=O)N2C3)CC1 (stereo partly drawn) | -2.05% (inactive)
6 | NC(=O)c1cccc(-c2cc3c(cn2)CN(Cc2ccncc2)CCN3)c1 | 0.513% [at 57.5 µM] (inactive)
7 | Cc1ccc(-c2noc([C@@H]3Cc4nc[nH]c4CN3Cc3ccccc3)n2)cc1 | 51.9% [at 57.5 µM] (inactive)
8 | Cn1cc(-c2cnc(NC(=O)c3c[nH]c4ccccc34)c3c2CCO3)cn1 | 6.8% [at 57.5 µM] (inactive)
9 | O=C(NCCc1ccc(Cl)cc1)c1nc(-c2cc(Cl)cc(Cl)c2)c2ccccn12 | 0.233% (inactive)
10 | CCCNC(=O)N(C1CCOCC1)C1CCN(C(=O)Nc2c(F)cccc2F)CC1 | -4.65% (inactive)
11 | O=C(Cc1c[nH]c2ncc(-c3ccsc3)cc12)NCc1cccnc1 | -0.817% [at 57.5 µM] (inactive)
12 | Cc1ccccc1-c1cnc2n[nH]c(-c3ccccc3)c2n1 | 2.04% [at 76.7 µM] (inactive)
13 | CC1(COc2cccnc2)COc2ccc(C(=O)Nc3ccc4[nH]ccc4c3)cc2N1 (stereo not drawn) | 16.2% [at 57.5 µM] (inactive)
14 | O=C(NCCc1cnc[nH]1)C1CCN(C2CCCCC2)CC1 | 0.443% (inactive)
15 | Cc1ccccc1NC(=O)c1cnc2c(c1)N(Cc1ccccc1)CCC2 | 4.53% [at 57.5 µM] (inactive)
16 | C=CCCC(CN1CCCOCC1)Oc1ccc(-c2ccccc2)nn1 (stereo not drawn) | -1.94% (inactive)
17 | COCCc1noc(CN(C)c2cc(C(C)C)nc3ccnn23)n1 | -1.68% (inactive)
18 | CCC(=O)N1CCC(Cc2nc(-c3ccccc3)n[nH]2)CC1 | 0.766% (inactive)
19 | Cc1cc(C(=O)N[C@H](C)c2c(-c3ccc(Cl)cc3)noc2C(=O)O)c(C)o1 | 53.2% [at 57.5 µM] (inactive)
20 | CC(=O)Nc1ccc(CN2CCC(N3CCCCCC3=O)CC2)cc1 | 0.422% (inactive)
21 | CC[C@H]1CN(C(=O)C(C)(C)C)CC[C@H]1CC(=O)NCCSC | 1.03% [at 57.5 µM] (inactive)
22 | O=c1[nH]c(-c2ccc(F)cc2)nc2c1CCN(S(=O)(=O)c1cccs1)C2 | 1.01% (inactive)
23 | O=C(O)c1cncc(N2CCC3(CC2)CNC(C(=O)O)C3)n1 (stereo not drawn) | 42.7% (inactive)
24 | COc1cccc(CN2CCOC[C@H](Oc3cccnc3)C2)c1 | 1.48% [at 57.5 µM] (inactive)

Row | Compound | activity change, negative = inhibition
25 | O=C(O)[C@H]1C[C@@H](C(=O)NCc2ccccn2)CN(CC2CC2)C1 | 22.1% (inactive)
26 | O=C(CN1C(=O)NC(c2ccccc2Cl)C2=C1COC2=O)Nc1ccc(F)c(Cl)c1 (stereo not drawn) | 2.9% (inactive)
27 | COc1ccc(CN2CCNc3cnc(Nc4ccccc4)cc3C2)cn1 | 15% [at 57.5 µM] (inactive)
28 | Cc1noc([C@@H](C)NC(=O)Nc2cccnc2)c1C(=O)O | 49.7% [at 57.5 µM] (inactive)
29 | O=C(CCn1nnc(-c2ccccc2)n1)N1CCCC2(CCNCC2)CC1 | -4.15% (inactive)
30 | CC(C)CCNC1(Cc2cc(CN3CCOCC3)on2)COC1 | 8.33% [at 57.5 µM] (inactive)
31 | Cc1noc([C@@H]2CNC[C@H]2CO)n1 | 4.3% (inactive)
32 | O=C(NCc1cccnc1)[C@@H]1C[C@@H](c2ccc(F)cc2)N(Cc2ccccc2)C1 | -0.331% [at 57.5 µM] (inactive)
33 | CC1=C[C@@H](CC#N)[C@H](C(C)C)C[C@H]1CC(=O)NC1CC1 | -1.03% [at 76.7 µM] (inactive)
34 | c1cncc(Nc2cc3c(cn2)CN(Cc2ccc4[nH]ccc4c2)CCN3)c1 | 1.18% [at 57.5 µM] (inactive)
35 | COc1ccc(-c2cc(-c3cccc(C(N)=O)c3)cn3cncc23)cc1 | 29.1% [at 57.5 µM] (inactive)
36 | NC(=O)Cc1c[nH]c2ncc(-c3ccc(F)cc3)cc12 | 12.5% [at 76.7 µM] (inactive)
37 | O=c1c2nc(NCc3ccccc3)ccc2ncn1Cc1ccccn1 | 18.9% [at 57.5 µM] (inactive)
38 | CCCS(=O)(=O)N1CCC(Oc2nccnc2N2CCOCC2)C1 (stereo not drawn) | 5.44% (inactive)
39 | CCCCCC(=O)Nc1nc2c(s1)C[C@@H]1[C@](C)(CO)[C@H](O)CC[C@@]1(C)[C@@H]2CC(=O)NCc1ccccc1 | 0.525% (inactive)
40 | CC[C@H]1CN(S(=O)(=O)c2c(C)noc2C)CC[C@H]1CC(=O)NCc1ccco1 | 1.93% [at 57.5 µM] (inactive)
41 | CC(C)c1noc([C@@H]2C[C@H](NC(=O)Nc3ccc(F)cc3)CN2C)n1 | -1.13% [at 57.5 µM] (inactive)
42 | COCCNC(=O)C[C@@H]1C[C@H]2O[C@H](CNC3CCCCC3)[C@@H](O)[C@H]2O1 | 0.285% [at 57.5 µM] (inactive)
43 | O=C(CSc1ccncc1)N1CCN2C(=O)N(Cc3ccccc3)C(=O)[C@H]2C1 | 27.2% [at 57.5 µM] (inactive)
44 | OC[C@H]1C[C@@H](NCc2cccc3c2OCO3)[C@H](O)[C@@H]1O | 7.96% [at 76.7 µM] (inactive)
45 | c1ccc(-c2cnc(Nc3ccncc3)c3c2CCO3)cc1 | 10.6% [at 76.7 µM] (inactive)
46 | CCC[S+](=O)([O-])N1CCN(C(=O)N2CC3CC(C2)[C@H]2CCCC(=O)N2C3)CC1 (stereo partly drawn) | -3.2% (inactive)
47 | O=C(O)c1cc(-c2cccc(CO)c2)cc(S(=O)(=O)N2CCOCC2)c1 | 1.88% (inactive)
48 | COc1ccc(C2Cn3nnc(C(=O)N4CCN(C(=O)c5cc(F)ccc5Cl)CC4)c3CO2)cc1 (stereo not drawn) | -0.346% (inactive)
